Results from PubChem BioAssay.
The list shows a part of the results. Active and inactive are the calls of the source. Rule as the data show it, unless noted: active = inhibition above about 42%; inactive = the rest.

Assays:
[1] = StAR promoter reporter inhibitors, counter-screen for LRH-1 inverse agonist project, cell-based, luminescence, high throughput (AID 651611; in the data active = inhibition above about 28%); conditions: StAR promoter luciferase reporter counterscreen, at 3.6 µM, stronger effect = higher value
[2] = target: Nuclear receptor subfamily 5 group A member 2 (Homo sapiens) (UniProt O00482); test: LRH-1 (NR5A2) inverse agonists, retest, confirmation, cell-based, luminescence (AID 651613); conditions: cell-based LRH-1 luciferase reporter, inverse agonism; at 3.6 µM; stronger effect = higher value
[3] = target: Steroidogenic factor 1 (Homo sapiens) (UniProt Q13285); test: SF1 (NR5A1) inverse agonists, counter-screen for LRH-1 inverse agonist project, cell-based, luminescence, high throughput (AID 651614; in the data active = inhibition above about 44%); conditions: cell-based SF1 luciferase reporter, at 3.6 µM, stronger effect = higher value
[4] = VP16 transactivation reporter inhibitors, counter-screen for LRH-1 inverse agonist project, cell-based, luminescence, high throughput (AID 651615; in the data active = inhibition above about 33%); conditions: Gal4-VP16 luciferase reporter cells, at 3.6 µM, stronger effect = higher value
[5] = target: Receptor-interacting serine/threonine-protein kinase 2 (Homo sapiens) (UniProt O43353); test: NOD2-RIPK2 binding disruptors, retest, confirmation, fluorescence, CHO cells, BLA complementation, triplicate (AID 624370;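 active = mean inhibition across replicates above a set limit taken from the earlier primary screen, cut at about 21% in these data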); conditions: CCF4 FRET, at 4.98 µM, stronger effect = higher value
[6] = beta-lactamase reporter inhibitors in CHO cells, confirmation, artefact control for NOD2-RIPK2 interaction inhibitor project, cell-based, CHO-K1 CMV-bla, CCF4 FRET, fluorescence (AID 624371;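 active = mean inhibition above the low-control mean inhibition plus three low-control SD, cut at about 11% in these data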); conditions: CCF4 FRET ratio, counterscreen, at 4.98 µM, stronger effect = higher value
[7] = target: Nuclear receptor coactivator 1 (Homo sapiens) (UniProt Q15788); test: SRC1 coactivator transcriptional activity inhibitors, confirmation, cell-based, luminescence, quadruplicate (AID 588820;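 active = mean inhibition above 46.68%, the untreated control wells mean plus 3 SD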); conditions: HEK293 GAL4-SRC1 luciferase reporter, at 3.6 µM, stronger effect = higher value
[8] = VP16 transactivation inhibitors, counter-screen for SRC1 inhibitor project, cell-based, luminescence, high throughput (AID 588824; in the data active = inhibition above about 25%); conditions: cell-based VP16 transactivation luciferase luminescence; at 3.6 µM; stronger effect = higher value
[9] = target: Photoreceptor-specific nuclear receptor (Homo sapiens) (UniProt Q9Y5X4); test: NR2E3 agonist confirmation in cells, cell-based, luminescence, CHO-S two-hybrid (AID 624378;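 active = average inhibition above a cutoff equal to the mean inhibition of all tested compounds plus one SD, cut at about 70% in these data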); conditions: CHO-S mammalian two-hybrid NR2E3-NCOR, luciferase luminescence; at 3.98 µM; stronger effect = higher value
[10] = GAL4-VP16 reporter modulators, confirmation, counter-screen for NR2E3 agonist project, cell-based, luminescence, CHO-S, high throughput (AID 624379;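 active = mean inhibition above a cutoff equal to the average over all tested compounds plus one standard deviation, cut at about 70% in these data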); conditions: CHO-S GAL4-VP16 luciferase reporter, at 3.98 µM, stronger effect = higher value
[11] = tested on: transactivating tegument protein VP16 (Human herpesvirus 1); test: VP16 transactivation reporter inhibitors, counter-screen for SRC2 inhibitor project, cell-based, luminescence, single concentration (AID 652007; in the data active = inhibition above about 36%); conditions: cell-based VP16 transactivation luciferase reporter, at 8.9 µM, stronger effect = higher value
[12] = target: Nuclear receptor coactivator 2 (Homo sapiens) (UniProt Q15596); test: SRC2 coactivator transcriptional activity inhibitors, confirmation, cell-based, luminescence, HEK293, triplicate (AID 652008;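 active = mean inhibition above 46.5%, the solvent-only control mean plus 3 SD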); conditions: HEK293 GAL4-SRC2 luciferase reporter, at 8.9 µM, stronger effect = higher value
[13] = growth loss of phage-infected RecBCD+ E. coli, confirmation, RecBCD inhibitor project, absorbance, E. coli V66, T4 gene 2 phage (AID 651982;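 active = mean inhibition over triplicates exceeding the hit threshold derived in the original primary screen, cut at about 11% in these data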); conditions: E. coli V66 + T4 2- phage, growth OD; at 11.9 µM; stronger effect = higher value
[14] = E. coli viability inhibition, counter-screen for RecBCD inhibitor project, absorbance, high throughput (AID 651983; in the data active = inhibition above about 20%); conditions: absorbance (OD) growth, at 11.9 µM, stronger effect = higher value
[15] = growth loss of phage-infected AddAB-carrying E. coli, confirmation, counter-screen for RecBCD inhibitor project, absorbance, E. coli V3065, T4 phage (AID 651984;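 active = mean inhibition above the solvent-only control wells' mean plus 3 SD, cut at about 22% in these data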); conditions: E. coli expressing H. pylori AddAB + T4 phage, OD growth; at 11.9 µM; stronger effect = higher value
[16] = compounds interfering with TAMRA-BSA probe, counter-screen for TCR-CD3 interaction inhibitor project, biochemical, fluorescence, TAMRA-labeled BSA (AID 652035; in the data active = inhibition above about 23%); conditions: TAMRA-labeled BSA probe fluorescence counterscreen; at 9.4 µM; stronger effect = higher value
[17] = tested on: T-cell receptor (TCR)-CD3 interaction, human; test: TCR-CD3 interaction inhibitors, retest, confirmation, biochemical, fluorescence, TAMRA-labeled TCR probe (AID 652036; in the data active = inhibition above about 19%); conditions: TAMRA-labeled TCR probe fluorescence binding assay; at 9.4 µM; stronger effect = higher value
[18] = target: Oxysterols receptor LXR-beta (Homo sapiens) (UniProt P55055); test: LXR agonists, Gal4 luciferase reporter, confirmation, counter-screen for hcDAF-12 agonist project, cell-based, luminescence, HEK293, H. contortus campaign (AID 743027;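 active = mean percent activation of the reporter above a cutoff set as the average over tested compounds plus their standard deviation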); conditions: HEK293 Gal4-LXR tk-luc reporter, 24 h, at 6.8 µM, stronger effect = higher value, normalized: DMSO 0%, positive control 100%
[19] = tested on: Nuclear hormone receptor DAF-12 (Haemonchus contortus); test: H. contortus DAF-12 receptor agonists, confirmation, cell-based, luminescence, HEK293, lit1-tk-luc, triplicate (AID 743032;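 active = mean activation across triplicate tests above the threshold derived from the earlier primary screen, cut at about 5.5% in these data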); conditions: HEK293 hcDAF-12 lit1-tk-luc reporter, at 6.8 µM, stronger effect = higher value
[20] = tested on: DAF-12 nuclear receptor (Heterodera glycines), GAL4-LBD fusion; test: H. glycines DAF-12 receptor agonists, confirmation, cell-based, luminescence, HEK293, GAL4-LBD fusion (AID 743050;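 active = mean activation over triplicate wells above the hit cutoff derived from the earlier primary screen, cut at about 11% in these data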); conditions: HEK293 GAL4-hgDAF12 luciferase reporter, agonist mode; at 6.8 µM; stronger effect = higher value
[21] = target: Oxysterols receptor LXR-beta (Homo sapiens) (UniProt P55055); test: LXR agonists, Gal4 luciferase reporter, confirmation, counter-screen for hgDAF-12 agonist project, cell-based, luminescence, HEK293, H. glycines campaign (AID 743051;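 active = mean activation of the triplicate above a set limit carried over from the primary screen, none filed active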); conditions: 24 h, at 6.8 µM, stronger effect = higher value

Chain of Oxysterols receptor LXR-beta (Homo sapiens) (P55055 whole entry, looked up, the tested form may be a part): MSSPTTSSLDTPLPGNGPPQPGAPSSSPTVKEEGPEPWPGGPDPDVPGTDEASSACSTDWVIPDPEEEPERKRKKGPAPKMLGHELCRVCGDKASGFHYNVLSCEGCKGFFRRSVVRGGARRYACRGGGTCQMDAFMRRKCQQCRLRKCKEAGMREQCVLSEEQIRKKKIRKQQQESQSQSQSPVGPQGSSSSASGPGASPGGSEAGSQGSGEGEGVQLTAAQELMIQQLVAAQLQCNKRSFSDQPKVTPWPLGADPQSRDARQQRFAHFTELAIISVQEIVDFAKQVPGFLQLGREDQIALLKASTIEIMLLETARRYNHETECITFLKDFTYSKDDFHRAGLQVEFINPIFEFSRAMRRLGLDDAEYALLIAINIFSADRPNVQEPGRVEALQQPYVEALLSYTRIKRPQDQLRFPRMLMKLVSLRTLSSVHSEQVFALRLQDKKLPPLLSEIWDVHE
Chain of Nuclear receptor subfamily 5 group A member 2 (Homo sapiens) (O00482 whole entry, looked up): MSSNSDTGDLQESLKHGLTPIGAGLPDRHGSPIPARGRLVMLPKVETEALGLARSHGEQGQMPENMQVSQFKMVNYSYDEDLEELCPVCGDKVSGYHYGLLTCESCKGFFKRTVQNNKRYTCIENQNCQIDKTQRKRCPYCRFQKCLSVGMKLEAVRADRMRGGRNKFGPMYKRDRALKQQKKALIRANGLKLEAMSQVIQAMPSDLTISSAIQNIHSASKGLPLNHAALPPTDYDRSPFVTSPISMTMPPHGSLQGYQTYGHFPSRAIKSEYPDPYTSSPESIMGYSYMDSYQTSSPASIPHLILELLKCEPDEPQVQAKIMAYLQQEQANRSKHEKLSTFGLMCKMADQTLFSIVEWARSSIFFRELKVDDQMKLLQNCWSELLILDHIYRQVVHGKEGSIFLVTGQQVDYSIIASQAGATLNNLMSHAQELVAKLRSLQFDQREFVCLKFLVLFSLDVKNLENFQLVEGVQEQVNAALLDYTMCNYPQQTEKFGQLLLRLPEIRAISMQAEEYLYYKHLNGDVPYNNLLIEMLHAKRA
Chain of Nuclear receptor coactivator 1 (Homo sapiens) (Q15788 whole entry, looked up, the tested form may be a part): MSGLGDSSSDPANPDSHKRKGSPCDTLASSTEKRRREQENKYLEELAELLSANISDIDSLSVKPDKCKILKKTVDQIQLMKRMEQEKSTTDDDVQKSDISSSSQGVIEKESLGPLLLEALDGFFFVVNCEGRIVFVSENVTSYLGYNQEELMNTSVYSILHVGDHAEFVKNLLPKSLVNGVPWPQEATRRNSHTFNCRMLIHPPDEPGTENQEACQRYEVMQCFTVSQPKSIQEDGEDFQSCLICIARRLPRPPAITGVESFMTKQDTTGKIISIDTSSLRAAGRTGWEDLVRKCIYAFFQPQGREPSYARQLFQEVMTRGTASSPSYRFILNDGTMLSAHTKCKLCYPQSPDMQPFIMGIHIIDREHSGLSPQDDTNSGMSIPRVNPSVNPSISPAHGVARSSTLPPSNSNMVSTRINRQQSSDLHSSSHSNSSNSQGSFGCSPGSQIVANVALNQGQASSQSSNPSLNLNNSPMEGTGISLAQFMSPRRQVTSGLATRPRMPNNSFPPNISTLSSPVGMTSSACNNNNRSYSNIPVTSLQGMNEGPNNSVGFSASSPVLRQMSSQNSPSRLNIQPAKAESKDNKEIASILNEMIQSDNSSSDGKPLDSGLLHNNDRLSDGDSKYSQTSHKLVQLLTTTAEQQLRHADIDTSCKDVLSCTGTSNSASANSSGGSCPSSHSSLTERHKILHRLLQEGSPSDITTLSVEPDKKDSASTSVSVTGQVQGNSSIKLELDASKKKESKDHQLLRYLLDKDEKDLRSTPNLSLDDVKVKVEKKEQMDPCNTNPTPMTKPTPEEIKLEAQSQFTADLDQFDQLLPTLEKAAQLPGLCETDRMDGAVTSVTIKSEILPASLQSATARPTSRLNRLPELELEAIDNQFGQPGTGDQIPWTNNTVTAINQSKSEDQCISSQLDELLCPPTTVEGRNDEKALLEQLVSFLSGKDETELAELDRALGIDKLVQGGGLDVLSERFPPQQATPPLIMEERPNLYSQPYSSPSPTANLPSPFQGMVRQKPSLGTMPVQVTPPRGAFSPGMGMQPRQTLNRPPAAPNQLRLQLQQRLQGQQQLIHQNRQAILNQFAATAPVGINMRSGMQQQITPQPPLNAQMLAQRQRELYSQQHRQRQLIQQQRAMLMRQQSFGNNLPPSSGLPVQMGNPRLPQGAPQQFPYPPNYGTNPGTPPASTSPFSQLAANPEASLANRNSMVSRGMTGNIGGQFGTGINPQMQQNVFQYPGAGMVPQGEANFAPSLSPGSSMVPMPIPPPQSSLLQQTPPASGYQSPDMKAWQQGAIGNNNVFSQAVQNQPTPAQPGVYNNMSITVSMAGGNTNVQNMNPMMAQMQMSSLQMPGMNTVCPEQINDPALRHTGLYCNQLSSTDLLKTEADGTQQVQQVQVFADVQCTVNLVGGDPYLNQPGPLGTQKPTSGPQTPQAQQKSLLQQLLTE
Chain of Steroidogenic factor 1 (Homo sapiens) (Q13285 whole entry, looked up, the tested form may be a part): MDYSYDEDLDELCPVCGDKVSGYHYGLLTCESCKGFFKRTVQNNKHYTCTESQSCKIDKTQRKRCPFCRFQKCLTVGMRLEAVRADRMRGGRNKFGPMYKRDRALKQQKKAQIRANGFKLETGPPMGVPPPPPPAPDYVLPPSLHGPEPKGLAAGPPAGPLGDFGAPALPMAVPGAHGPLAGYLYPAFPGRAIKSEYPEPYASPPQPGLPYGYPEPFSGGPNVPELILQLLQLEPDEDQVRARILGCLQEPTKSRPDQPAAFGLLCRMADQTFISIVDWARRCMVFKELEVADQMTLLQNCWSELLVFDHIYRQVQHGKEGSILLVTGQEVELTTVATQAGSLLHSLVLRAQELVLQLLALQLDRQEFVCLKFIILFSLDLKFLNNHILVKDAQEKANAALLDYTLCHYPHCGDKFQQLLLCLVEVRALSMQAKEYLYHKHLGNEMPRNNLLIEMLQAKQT
Chain of Nuclear receptor coactivator 2 (Homo sapiens) (Q15596 whole entry, looked up, the tested form may be a part): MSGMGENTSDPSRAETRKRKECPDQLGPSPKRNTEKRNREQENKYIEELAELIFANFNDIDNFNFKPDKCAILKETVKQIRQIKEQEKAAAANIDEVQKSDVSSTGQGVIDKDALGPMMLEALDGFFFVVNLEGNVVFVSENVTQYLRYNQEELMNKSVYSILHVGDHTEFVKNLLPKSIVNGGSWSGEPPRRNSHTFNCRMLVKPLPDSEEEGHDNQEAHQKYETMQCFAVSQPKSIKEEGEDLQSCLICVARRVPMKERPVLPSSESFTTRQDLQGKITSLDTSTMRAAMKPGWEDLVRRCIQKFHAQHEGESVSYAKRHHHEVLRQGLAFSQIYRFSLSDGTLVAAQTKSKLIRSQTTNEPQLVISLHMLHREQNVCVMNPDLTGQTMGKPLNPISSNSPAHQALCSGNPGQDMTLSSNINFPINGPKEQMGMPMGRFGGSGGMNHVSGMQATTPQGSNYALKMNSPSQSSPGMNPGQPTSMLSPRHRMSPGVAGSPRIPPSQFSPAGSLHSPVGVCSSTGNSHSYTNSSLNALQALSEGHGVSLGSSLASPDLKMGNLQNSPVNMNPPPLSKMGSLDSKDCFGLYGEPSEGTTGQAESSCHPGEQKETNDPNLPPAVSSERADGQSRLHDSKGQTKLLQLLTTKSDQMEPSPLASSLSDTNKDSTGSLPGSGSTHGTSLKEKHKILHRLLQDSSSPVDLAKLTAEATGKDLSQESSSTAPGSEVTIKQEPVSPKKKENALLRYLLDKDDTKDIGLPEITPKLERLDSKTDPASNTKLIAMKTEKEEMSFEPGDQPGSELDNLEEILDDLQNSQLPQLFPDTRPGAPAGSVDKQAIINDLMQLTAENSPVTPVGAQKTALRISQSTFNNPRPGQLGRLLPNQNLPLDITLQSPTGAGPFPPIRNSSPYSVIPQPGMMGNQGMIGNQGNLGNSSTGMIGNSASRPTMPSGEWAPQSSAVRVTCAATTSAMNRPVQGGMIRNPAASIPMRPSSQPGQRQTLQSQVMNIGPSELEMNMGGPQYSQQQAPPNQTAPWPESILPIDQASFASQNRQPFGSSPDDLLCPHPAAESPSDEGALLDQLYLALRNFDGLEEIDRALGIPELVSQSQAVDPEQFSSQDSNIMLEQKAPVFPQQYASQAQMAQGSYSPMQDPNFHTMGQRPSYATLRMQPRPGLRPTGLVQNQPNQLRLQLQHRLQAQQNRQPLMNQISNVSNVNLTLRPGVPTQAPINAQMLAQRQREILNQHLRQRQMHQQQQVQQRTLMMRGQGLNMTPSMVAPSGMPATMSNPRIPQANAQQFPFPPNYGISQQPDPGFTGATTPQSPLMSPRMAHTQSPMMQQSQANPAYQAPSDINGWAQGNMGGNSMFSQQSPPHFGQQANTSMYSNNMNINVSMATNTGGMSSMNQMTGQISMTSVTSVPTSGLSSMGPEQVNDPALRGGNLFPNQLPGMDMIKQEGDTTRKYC
Chain of Receptor-interacting serine/threonine-protein kinase 2 (Homo sapiens) (O43353 whole entry, looked up): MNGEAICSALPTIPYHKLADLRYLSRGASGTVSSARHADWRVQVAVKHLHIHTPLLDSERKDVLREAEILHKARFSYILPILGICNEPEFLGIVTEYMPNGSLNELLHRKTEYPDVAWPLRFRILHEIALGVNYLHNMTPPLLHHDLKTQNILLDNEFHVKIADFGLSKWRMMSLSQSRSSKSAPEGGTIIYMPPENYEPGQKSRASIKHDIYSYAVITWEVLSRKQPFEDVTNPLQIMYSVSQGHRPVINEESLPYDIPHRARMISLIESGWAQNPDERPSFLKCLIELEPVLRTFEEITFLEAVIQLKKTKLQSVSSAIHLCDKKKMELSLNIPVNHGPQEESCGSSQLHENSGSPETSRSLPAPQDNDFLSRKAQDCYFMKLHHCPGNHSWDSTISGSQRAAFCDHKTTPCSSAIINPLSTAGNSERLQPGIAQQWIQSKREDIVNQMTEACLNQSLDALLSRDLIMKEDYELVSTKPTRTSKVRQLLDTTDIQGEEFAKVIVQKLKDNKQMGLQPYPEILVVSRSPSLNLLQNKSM

## COc1ccc(NS(=O)(=O)c2ccc(OCC(=O)N3CCN(C)CC3)cc2)cc1Cl
[1]
  inhibition: 2.1% (inactive)
[2]
  inhibition: 48.2% (active)
[3]
  inhibition: 34.7% (inactive)
[4]
  inhibition: 3.62% (inactive)

## CCOC(=O)[C@]12Cc3ccccc3[C@H]1N(C1CCCCC1)C(=O)c1cc(OC)ccc12
[5]
  inhibition: 61.3% (active)
[6]
  inhibition: 0.28% (inactive)
[1]
  inhibition: 55.3% (active)
[2]
  inhibition: 98% (active)
[3]
  inhibition: 58.9% (active)
[4]
  inhibition: 85.2% (active)

## CCN(CC)C1=NC(=[N+](CC)CC)c2ccccc21
[7]
  inhibition: 9.91% (inactive)
[8]
  inhibition: 31.1% (active)
[1]
  inhibition: 33.7% (active)
[2]
  inhibition: 107% (active)
[3]
  inhibition: 74.5% (active)
[4]
  inhibition: 85.6% (active)

## CCC(c1nnnn1-c1ccc2c(c1)OCCO2)N1CCC(n2c(=O)[nH]c3ccccc32)CC1 (configuration not stated)
[7]
  inhibition: -22% (inactive)
[8]
  inhibition: 9.85% (inactive)

## CC(=NCc1ccc2c(c1)OCO2)c1c(O)[nH]c(=O)[nH]c1=O
[9]
  inhibition: 2.39% (inactive)
[10]
  inhibition: 8.56% (inactive)

## CC(C)(C)c1ccc(CSc2cnn(C(C)(C)C)c(=O)c2Cl)cc1
[7]
  inhibition: -34.9% (inactive)
[8]
  inhibition: 44.7% (active)
[1]
  inhibition: 28.1% (active)
[2]
  inhibition: 99.2% (active)
[3]
  inhibition: 63.8% (active)
[4]
  inhibition: 57.7% (active)

## O=C1Nc2ccccc2/C1=C/c1cnc[nH]1
[1]
  inhibition: 14.6% (inactive)
[2]
  inhibition: 14.2% (inactive)
[3]
  inhibition: 40.8% (inactive)
[4]
  inhibition: -10.7% (inactive)

## CC(=O)O[C@H]1C(=O)[C@@]2(C)C([C@H](OC(=O)c3ccccc3)[C@]3(O)C[C@H](OC(=O)[C@H](O)[C@@H](NC(=O)Cc4ccccc4)c4ccccc4)C(C)=C1C3(C)C)[C@]1(OC(C)=O)CO[C@@H]1C[C@@H]2O (some centres not stated)
[1]
  inhibition: 50.1% (active)
[2]
  inhibition: 45.2% (active)
[3]
  inhibition: 54.9% (active)
[4]
  inhibition: 36.1% (active)

## CCOC(=O)[C@]12Cc3ccc(C)cc3[C@H]1N(C1CCCCC1)C(=O)c1ccccc12
[1]
  inhibition: 39.6% (active)
[2]
  inhibition: 98% (active)
[3]
  inhibition: 29.8% (inactive)
[4]
  inhibition: 84.1% (active)

## Cn1cc(NC(=O)CCl)cn1
[1]
  inhibition: 41% (active)
[2]
  inhibition: 61.9% (active)
[3]
  inhibition: 61.2% (active)
[4]
  inhibition: -18.7% (inactive)

## Cc1ccc2c(C)c3ccc4ccccc4c3c[n+]2c1
[7]
  inhibition: 17.2% (inactive)
[8]
  inhibition: 31.6% (active)
[1]
  inhibition: 28.1% (active)
[2]
  inhibition: 99.6% (active)
[3]
  inhibition: 39.4% (inactive)
[4]
  inhibition: 78% (active)

## CCOC(=O)[C@]12Cc3cc(OC)ccc3[C@H]1N(C1CCCCC1)C(=O)c1ccccc12
[1]
  inhibition: 49.6% (active)
[2]
  inhibition: 93.3% (active)
[3]
  inhibition: 42.2% (inactive)
[4]
  inhibition: 87.4% (active)

## CC(=O)O[C@H]1C[C@@H]2OC3C=C(C)CCC3(C)[C@@]1(C)[C@@]21CO1 (some centres not stated)
[11]
  inhibition: 79.3% (active)
[12]
  inhibition: 77.9% (active)

## CC(=O)OC1CC(OC2C(O)CC(OC3C(O)CC(OC4CCC5(C)C(CCC6C5CCC5(C)C(C7=CC(=O)OC7)CCC65O)C4)OC3C)OC2C)OC(C)C1OC1OC(CO)C(O)C(O)C1O (configuration not stated)
[11]
  inhibition: 67.4% (active)
[12]
  inhibition: 54.4% (active)

## CCc1nnc(NS(=O)(=O)c2ccc(N=Cc3c(O)n(-c4ccccc4)c(=O)[nH]c3=O)cc2)s1
[13]
  inhibition: 11.7% (active)
[14]
  inhibition: 7.85% (inactive)
[15]
  inhibition: 32.1% (active)

## CC/C(=N\NC(=O)c1ccccc1O)c1c(O)n(Cc2ccccc2)c(=O)[nH]c1=O
[16]
  inhibition: -6.16% (inactive)
[17]
  inhibition: 29.4% (active)

## COc1ccc(C(=O)C2CN(C)CC2C(=O)c2ccc(OC)cc2)cc1 (configuration not stated)
[18]
  activation: -0.19% (inactive)
[19]
  activation: 0.28% (inactive)

## O=C(N/N=C/c1c(O)n(Cc2ccccc2)c(=O)[nH]c1=O)c1ccccc1
[20]
  activation: 1.81% (inactive)
[21]
  activation: 0.01% (inactive)

## CC(C)(C)c1ccc(OC(=O)N2CCCCC2)cc1
[20]
  activation: 14.1% (active)
[21]
  activation: 0.52% (inactive)
